VDR inh – inhibitors of human vitamin D receptor; 400,000 compounds, 0.93% hits; Potency, µM, without a hit: max response, negative = inhibition, usual class: inhibitors; VDR-SRC2-3 peptide fluorescence polarization, 2 h; P11473; note: % is set by controls: 0 for no effect and ±100 for the full control effect
Target sequence (P11473 whole entry, looked up): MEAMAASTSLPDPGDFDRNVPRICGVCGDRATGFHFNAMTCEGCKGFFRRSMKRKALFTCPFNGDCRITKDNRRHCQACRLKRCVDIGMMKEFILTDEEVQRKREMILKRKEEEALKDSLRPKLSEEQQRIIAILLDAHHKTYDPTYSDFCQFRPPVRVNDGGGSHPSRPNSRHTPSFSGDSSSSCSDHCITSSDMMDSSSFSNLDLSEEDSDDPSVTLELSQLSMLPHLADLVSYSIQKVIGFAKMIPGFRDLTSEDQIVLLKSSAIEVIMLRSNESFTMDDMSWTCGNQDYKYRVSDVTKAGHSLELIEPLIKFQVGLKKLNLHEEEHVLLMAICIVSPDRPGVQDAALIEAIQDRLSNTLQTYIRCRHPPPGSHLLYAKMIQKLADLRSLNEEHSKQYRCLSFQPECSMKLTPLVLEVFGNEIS
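Compounds are added to VDR with labelled SRC2-3 coactivator peptide and held 2 h at room temperature. Inhibition of the VDR–peptide interaction is then read as a change in fluorescence polarization.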
JMJD2A Tudor inh – JMJD2A Tudor domain (human) inhibition | AlphaScreen JMJD2A-Tudor / H3K4me3 peptide binding | O75164 | 390,000 compounds, 4.4% hits | Potency, µM (doses to about 114 µM), for the others: at the top dose activity change, negative = inhibition, most hits filed as inhibitors; note: % is set by controls: 0 for no effect and ±100 for the full control effect; nearly all actives have a fitted effect of over 50% in size
HP1b binding inh – HP1-beta chromodomain-methylated histone interaction inhibition; 390,000 compounds, 0.56% hits; AlphaScreen HP1-beta / biotin-H3K9me3 peptide binding; P83916; Potency, µM (highest dose often 114 µM), inactives show at the highest dose activity change, negative = inhibition, hits mostly inhibitors; note: nearly all actives have a fitted effect of over 70% in size
Target sequence (P83916 whole entry, looked up): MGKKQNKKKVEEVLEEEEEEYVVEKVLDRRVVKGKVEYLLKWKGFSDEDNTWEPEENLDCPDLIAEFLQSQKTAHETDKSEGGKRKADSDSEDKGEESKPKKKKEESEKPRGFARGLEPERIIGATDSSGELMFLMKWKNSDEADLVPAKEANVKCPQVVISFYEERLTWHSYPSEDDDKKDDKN
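Compound inhibition of the preformed complex between 50 nM HP1-beta and 50 nM biotinylated H3K9me3 peptide was read by AlphaScreen. Buffer was PBS pH 7.4 with 0.01% Tween-20. Incubations ran 30 min at room temperature, with 10 ug/mL donor/acceptor beads.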
PLK1 PBD inh – inhibitors of human PLK1 polo-box domain binding; Plk1 PBD binding of FITC phosphopeptide, fluorescence polarization; AID 720504; P53350; 360,000 compounds, 2.8% hits; Potency, µM, inactives show max response, negative = inhibition, actives largely listed as inhibitors; note: series mostly up to about 57 µM; % is set by controls: 0 for no effect and ±100 for the full control effect; nearly all actives have a fitted effect of over 65% in size
BAZ2B block – BAZ2B (human) inhibition. Potency, µM (doses to about 114 µM), for the others: at the highest dose activity change, negative = inhibition, hits mostly inhibitors. AlphaScreen BAZ2B-H3K14Ac peptide displacement. 360,000 compounds, 4.4% hits. Q9UIF8; note: % is set by controls: 0 for no effect and ±100 for the full control effect; nearly all actives have a fitted effect of over 60% in size
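Complex of BAZ2B and biotin-H3K14Ac (50 nM apiece) forms over 30 min at RT, then faces library compounds up to 110 uM for another 30 min; AlphaScreen beads added, 20 min dark incubation, luminescence read.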
L3MBTL1 block – blocks human L3MBTL1; Q9Y468; Potency, µM (doses to about 57.1 µM), without a hit: at the top dose activity, negative = inhibition, hits mostly inhibitors; AlphaScreen L3MBTL1–H3K9me1 peptide binding; 230,000 compounds, 0.66% hits; AID 485360; note: % is set by controls: 0 for no effect and ±100 for the full control effect; nearly all actives have a fitted effect of over 60% in size
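Read-out is AlphaScreen signal from streptavidin donor and nickel chelate acceptor beads (10 ug/mL final each) bridging L3MBTL1 (50 nM) and biotinylated K9-monomethylated H3(1-15) peptide (75 nM), after 30 min compound exposure at room temperature.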
* = called active by the depositor; ? = inconclusive; . = no result given; [ ] = another dose, or the depositor's remark. An excerpt weighted towards active compounds, which were near 6.9% of everything screened. Calls come from the whole dose curve; as a rule, active = well fitted curve in the direction sought with a large enough effect; inconclusive = small, poorly fitted or top-dose-only effect, or another doubt; inactive = no such curve, though single readings can be large; an effect the other way counts as inactive or inconclusive. Potency is the fitted concentration of half-maximal effect.

SMILES	VDR inh	JMJD2A Tudor inh	HP1b binding inh	PLK1 PBD inh	BAZ2B block	L3MBTL1 block
CCN(CC(=O)NC1CCS(=O)(=O)C1)S(=O)(=O)c1ccccc1Cl (stereo not drawn)	4%	-8%	32%	?	3%	.
OCn1ncn(-c2ccccc2)c1=S	10%	35µM*	19%	-5%	-12%	.
O=C(CSc1nc2cc3ccccc3cc2[nH]1)Nc1cccc(C(F)(F)F)c1	4%	-18%	28%	.	0%	.
O=C(Nn1cc(C(=O)Nc2ccc(F)cc2F)c2ccccc2c1=O)c1cnccn1	3%	35µM*	13%	-1%	28µM*	.
N#Cc1ccc(N2C(=O)[C@@H]3C(C(=O)c4cnccn4)=NN[C@@H]3C2=O)cc1	24%	16µM*	25%	-9%	56µM*	1%
CCCOc1ccc(-c2nonc2NC(=O)c2oc3ccc(C)cc3c2C)cc1OCCC	1%	4%	46%	.	3%	.
COc1ccc(NN=Nc2nc3c([nH]2)c(=O)n(C)c(=O)n3C)cc1	?	8.9µM*	4.5µM*	4.7µM*	56µM*	-5%
COc1cc(CNC(=O)c2ccc3c(c2)c(C)c(C)n3Cc2cccc(C)c2)cc(OC)c1OC	11%	?	20%	.	?	.
O=C(Nc1nc2ccccc2s1)c1ccc(N2CCCCC2)c([N+](=O)[O-])c1	-8%	?	-26%	-5%	10µM*	-22%
Cc1ccc(C(=O)Nc2ccc(C(=O)OCc3cc(=O)n4c5c(sc4n3)CCCC5)cc2)cc1	15%	6%	39%	.	-14%	.
O=C(Nc1cccc([N+](=O)[O-])c1)c1ccncc1	-1%	-4%	27%	4%	1%	3%
Cc1nn(-c2ccccc2)c(N)c1Sc1cccc([N+](=O)[O-])c1	-15%	56µM*	-21%	?	?	-7%
CC1CCc2c(sc(NC(=O)Cc3ccccc3)c2C(=O)Nc2ccc(Cl)cc2)C1 (stereo not drawn)	-3%	-10%	43%	.	3%	.
Nc1ncnc2nc(SCCOc3ccc(Cl)cc3)[nH]c12	-1%	-4%	38%	-2%	2%	14%
Cc1nn(C)c(C)c1S(=O)(=O)N1CCCC(C(=O)N2CCN(c3ccc(Cl)cc3)CC2)C1 (stereo not drawn)	-18%	-22%[11.4 µM]	-23%	3.4µM*	?	20%[11.4 µM]
Cc1cccc(-c2nsc(SCC(=O)Nc3nccs3)n2)c1	-29%	?	-8%	19µM*	-5%	-3%
c1ccc(CNc2ncnc3ccc(-c4cccnc4)cc23)cc1	28µM*	.	.	.	.	.
S=C(c1ccc(-c2cc(Cl)ccc2Cl)o1)N1CCOCC1	-6%	?	18µM*	-13%	35µM*	-24%
Cc1ccc(-n2sc3cc(F)ccc3c2=O)c(C)c1	.	.	.	3µM*	.	.
COC(=O)C(=O)C/C(=N/Nc1ncnc2ccccc12)c1ccc(Cl)cc1	2%	-19%	11%	-2%	-2%	.
C=C(C)CNC(=S)N/N=C/c1c(F)cccc1F	18%	-5%	38%	2%	.	9%
C#CCOCCOCCOCCNc1nc(N2CCOCC2)nc(N2CCN(C(=O)[C@H](CCCCN)n3cc(CN)nn3)CC2)n1	17%	-28%	7%	-5%	.	11%
COc1ccccc1/C=C/C=N/N1CCN(Cc2ccc(Cl)cc2)CC1	-19%	45µM*	40µM*	5%	32µM*	-27%
Oc1c(C(c2ccc(Cl)cc2)N2CCOCC2)sc2nc(-c3ccco3)nn12 (stereo not drawn)	-4%	-18%	81%	.	-11%	.
COc1ccc(N2CCN(c3ccnc4cc(Cl)ccc34)CC2)cc1	-8%	35µM*	40µM*	-1%	40µM*	.
SMILES	VDR inh	JMJD2A Tudor inh	HP1b binding inh	PLK1 PBD inh	BAZ2B block	L3MBTL1 block
CCN=c1scc(C)n1/N=C/c1cc(Br)c(O)c(Br)c1	-15%	?	?	?	45µM*	-4%
CCn1cc(C(=O)NCc2ccccc2OC)c(=O)c2cc(S(=O)(=O)N3CCCCCC3)ccc21	-4%	-20%	24%	.	.	.
COc1ccc(NC(=O)COC(=O)/C=C/C(=O)OCC(=O)Nc2ccc(OC)c(Cl)c2)cc1Cl	-8%	-19%	7%	-6%	-13%	0%
CCOC(=O)c1oc2ccc(CNC3CCCCC3)c(Cl)c2c1C	2%	4µM*	?	-5%	?	7%
CCc1ccc(CNC(=O)Cn2nc(C)c3c(C)n(-c4ccc(C)cc4)nc3c2=O)cc1	-3%	-7%	42%	.	-4%	.
Clc1ccc(CN2CCN(c3ncccn3)CC2)c(Cl)c1	7%	18µM*	?	3%	?	8%
C[C@H](O)[C@@H]1C(=O)N2CCc3c([nH]c4ccccc34)[C@@H]2C[C@@H]1N(C)S(=O)(=O)c1ccccc1	.	.	.	-15%	.	.
CC1(C2(O)CCCCC2)NCCc2ccccc21 (stereo not drawn)	5%	0.89µM*	71µM*	-3%	35µM*	6%
CCn1cc(C(=O)O)c(=O)c2cc(S(=O)(=O)N3CCCCCC3)ccc21	7%	-2%	41%	-23%	71µM*	.
COc1ccccc1N1CCN(/N=C\c2ccc(C)o2)CC1	-7%	-28%	?	-6%	-8%[57.1 µM]	-5%
COc1ccc(C2Nc3ccccc3C(=O)N2Cc2ccccc2)cc1COc1cccc(C)c1 (stereo not drawn)	.	-12%	.	.	.	.
Oc1c(Cl)cc(CN2CCCCC2)c2cccnc12	.	.	.	.	3.5µM*	.
CN(C)c1ccc(/C=N/NC(=S)NCc2ccccc2)cc1	-27%	13µM*	50µM*	24µM*	?	?
CCc1ccc(Nc2ncc3c(n2)CC(C)(C)CC3=O)cc1	8%	-10%	5%	-14%	1%	5%
COc1ccc2oc(=O)c(C(=O)NCCc3c(C)[nH]c4ccc(C)cc34)cc2c1	-15%	?	?	.	25µM*	.
COc1ccc(NC(=O)c2oc3ccccc3c2NC(=O)C23CC4CC(CC(C4)C2)C3)c(OC)c1	9%	-15%	25%	.	-16%	.
O=C(NC(C(=O)N/N=C/c1cc([N+](=O)[O-])ccc1O)c1n[nH]c(=O)c2ccccc12)c1ccccc1 (stereo not drawn)	5%	45µM*	4%	?	32µM*	.
CCCCCCCCC(=O)N/N=C(\C)c1cccnc1	4%	89µM*	63%	-8%	-30%	12%
COc1ccc(OC)c(CCNC(=O)CS(=O)(=O)Cc2nc(-c3cccc(Cl)c3)oc2C)c1	-5%	-19%	34%	.	?	.
Cc1ccc(CN2CCSCC2)cc1	4%	22µM*	?	-4%	?	4%
CCOC(=O)c1c(CCl)nc2ccccc2c1C	-1%	89µM*	32%	-3%	?	-7%
Cc1ccc(-c2nc(CS(=O)CC(=O)NC3CCCCC3)c(C)o2)cc1 (stereo not drawn)	0%	-3%	43%	-16%	-20%	.
Cc1cc(C)cc(NC(=S)NCc2ccc3[nH]c4c(c3c2)CCCC4)c1	-3%	50µM*	?	-10%	32µM*	-29%

Bioassay records (PubChem BioAssay)
